Bioassay records (PubChem BioAssay)
This is one part of a sample in which hits are shown more often than they occur.
a7 integrin act = activators of alpha7 integrin expression for muscular dystrophy. Potency, µM (series often up to 38.3 µM), inactives show at the highest dose activation, hits mostly activators. actives 0.064% (n = 350,000). alpha7betagal myoblasts, beta-gal FDG fluorescence, 48 h. AID 624291;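 further: potency means the concentration at half of the fitted maximal effect; 100% = response of the positive control SU9516; nearly all actives have a fitted effect of over 60% in size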
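Alpha7betagal+/- myoblasts (passage 13) were plated 16-24 hr, then exposed to compounds (1:260 dilution of DMSO stock) for 48 hours at 37C. After MPER lysis, β-galactosidase reporter activity was read as FDG fluorescence (ex 480/em 540) after 30 minutes.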
N370S GC = N370S glucocerebrosidase modulation, Gaucher chaperone candidate | actives 0.092% (n = 330,000) | Potency, µM (titrated, usually from 59.4 µM), for the others: at the top dose activity change, negative = inhibition, hits mostly inhibitors | N370S GC spleen homogenate, 4MU-glucoside fluorescence;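 further: potency means the concentration at half of the fitted maximal effect; 0% = full enzyme activity and -100% = no enzyme basal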
CBFb-RUNX1 inh = CBF-beta/RUNX1 interaction disruption | 230,000 tested, under 10 active | Q01196+Q13951 | AlphaScreen CBFb-His/RUNX1-biotin binding, biochemical | AID 1477 | Potency, µM (highest dose often 59.8 µM), without a hit: at the highest dose activity, negative = inhibition, actives largely listed as inhibitors; further: % of control where 0% means no effect
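Compounds were screened at multiple concentrations against a preformed CBF-beta(His)/RUNX1(biotin) complex (30 nM of each) for 15 min at room temperature, followed by 90 min with nickel and streptavidin beads and AlphaScreen reading.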
Anesthetic bind = candidate novel general anesthetic via apoferritin binding. actives 0.074% (n = 350,000). apoferritin/1-aminoanthracene competitive binding, fluorescence. Potency, µM (top dose mostly 77.5 µM), for inactives: at the top dose activity change, negative = displacement, usual class: inhibitors. P02791; further: potency means the concentration at half of the fitted maximal effect; on the % scale 0 is the no-effect control and ±100 the full control effect; nearly all actives have a fitted effect of over 20% in size
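Horse-spleen apoferritin (10 uM) was mixed with 50% saturated 1-aminoanthracene in PBS, exposed to compounds for 10 min at room temperature, and read for fluorescence (ex 380 nm, em 535 nm). Competitive displacement was fitted with a four-parameter Hill equation.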
ClpP mod = qHTS Assay for Activators of ClpP; purified B. subtilis ClpP, FRET peptide cleavage, 20 min; Potency, µM (highest dose often 57.5 µM), for inactives: at the top dose activity change, negative = active; actives 1.9% (n = 340,000); AID 651965, 2013; active means well fitted falling curve with a large enough effect; inconclusive means small, poorly fitted or top-dose-only effect; inactive means no such curve, though single readings can be large or run the other way; further: potency means the concentration at half of the fitted maximal effect; the source files actives as falling curves though it sought activators and does not explain the sign; nearly all actives have a fitted effect of over 65% in size
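Purified B. subtilis ClpP, 10 microg/mL final in Tris/HCl pH8 with KCl, BSA, glycerol and Tween-20, cleaved an Abz/nitrotyrosine-quenched decapeptide. Fluorescence (ex 320, em 430) was read at 0 and 20 min at room temperature. Delta was normalized to 5.8 microM ADEP and DMSO/no-enzyme controls.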
GRP78 ERSR act = induces the endoplasmic reticulum stress response in human glioma cells. U87-MG GRP78 promoter luciferase reporter, 16 h. Potency, µM, for the others: top-dose activation, hits mostly activators. actives 0.02% (n = 420,000). AID 602332; further: potency means the concentration at half of the fitted maximal effect; series mostly up to about 76 µM; % of control where 0% means no effect; nearly all actives have a fitted effect of over 35% in size
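ERSR induction read as luciferase luminescence (Bright-Glo, 10 min at room temperature) in stably transfected human U87-MG glioma cells exposed to compounds for 16 h, using GRP78 as sensor.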
* marks the source's active call; other numbers are inactive results; ? = inconclusive; / = no result shown; [ ] = another dose, or the depositor's remark. Unless noted, the call rests on the fitted dose curve; in most records, active means well fitted curve in the direction sought with a large enough effect; inconclusive means small, poorly fitted or top-dose-only effect, or another doubt; inactive means no such curve, though single readings can be large; an effect the other way counts as inactive or inconclusive.

SMILES	a7 integrin act	N370S GC	CBFb-RUNX1 inh	Anesthetic bind	ClpP mod	GRP78 ERSR act
COC(=O)c1cc2c(=O)n3ccccc3nc2n(Cc2cccnc2)c1=N	1%	/	/	/	6.3µM*	-6%
O=C(c1cccc(F)c1)N1CCN(c2cccc(Cl)c2)CC1	22%	-3%	2%	8%	28µM*	-2%
O=C(COC(=O)C1(c2ccccc2F)CCCC1)NC1CCS(=O)(=O)C1 (stereo not drawn)	4%	-3%	4%	-9%	28µM*	0%
O=C(C[n+]1ccncc1)c1cccc([N+](=O)[O-])c1	/	/	/	/	1%	-1%
COCC(=O)Nc1cc(C(=O)N2CCCC(C(N)=O)C2)cc2nc(-c3ccccc3)n(C)c12 (stereo not drawn)	/	/	/	/	/	-4%
COc1ccc(O)c(CN2CCC3(CC2)c2ccccc2[C@@H](NC(=O)c2cccc(F)c2)[C@@H]3OC)c1	/	/	/	/	/	-2%
COc1cc(OC)c(OC)cc1CN1CCCC(n2cc(C(=O)N3CCCCC3)nn2)C1 (stereo not drawn)	/	/	/	/	/	-4%
COc1ccc(C2C3=C(CCCC3=O)Nc3ccc4ncccc4c32)cc1OC (stereo not drawn)	-8%	-4%	0%	-12%	6.3µM*	-2%
CCOC(=O)Cc1csc(NC(=O)c2ccc(Cl)s2)n1	-38%	-13%	/	3%	1%	5%
Cc1ccc(NC(=S)NNC(=O)c2ccco2)cc1	4%	27%	7%	3%	0%	9%
OC(Cc1ccc2ccccc2n1)c1c(Cl)cccc1Cl (stereo not drawn)	/	/	/	/	0%	1%
COC(=O)c1ccccc1NC(=O)C(CCS(C)(=O)=O)NC(C)=O (stereo not drawn)	-1%	8%	2%	-4%	28µM*	-3%
Cc1ccc(S(=O)(=O)c2nnn3c2nc(Nc2cccc(C)c2)c2ccccc23)cc1	5%	8%	-3%	24%	-15%	-3%
O=C(Cc1ccc(OCCCCc2ccccc2)cc1)NO	/	/	/	/	2%	2%
Fc1ccc(-c2cc3nc(-c4ccccc4)cc(N4CCN(CCN5CCOCC5)CC4)n3n2)cc1	-2%	-24%	25%	1%	?	-3%
CC1CC2(CCCCC2)Nc2ccc3ccccc3c21 (stereo not drawn)	-25%	4%	-2%	-16%	18µM*	5%
CCc1c(C(=O)NCCc2ccc(N3CCCCC3)cc2)[nH]c2ccc(Cl)cc12	/	/	/	/	/	-4%
N#Cc1ccccc1NC(=O)COC(=O)/C=C/c1cn(-c2ccccc2)nc1-c1ccc(Cl)cc1	6%	15%	1%	1%	/	14%
COCCNc1nc2ccccc2nc1NS(=O)(=O)c1ccc(C)cc1C	29%	23%	9%	-1%	28µM*	-11%
CCc1ccc2oc(-c3ccc(C)c(NC(=O)COc4ccc(Cl)cc4)c3)nc2c1	/	/	/	/	4%	-2%
COC(=O)c1c(OCC2CCCN(C)C2)cc(=O)n2c1CCN(Cc1ccc(OC)c(O)c1)CC2 (stereo not drawn)	/	/	/	/	/	-7%
O=c1[nH]c2cc(Cl)ccc2c(O)c1-c1cccc(Oc2ccccc2)c1	/	1%	2%	-7%	-17%	-2%
c1ccc2c(N=NN3CCCCC3)ccnc2c1	/	/	/	/	2%	-2%
CCNc1nc(C)nc2c1cnn2C	16%	/	/	/	28µM*	-3%
CCOC(=O)c1[nH]c2ccc(OC)cc2c1NC(=O)CCN1CCc2ccccc2C1	-16%	-6%	4%	-6%	28µM*	1%
SMILES	a7 integrin act	N370S GC	CBFb-RUNX1 inh	Anesthetic bind	ClpP mod	GRP78 ERSR act
COc1cc2c(cc1OC)CN(C(=O)CSc1nc(C)cc(C)c1C#N)CC2	-20%	7%	-12%	51%	-3%	-2%
Fc1ccc(N2CCN(Cc3ccc4c(c3)CN(Cc3cccn3-c3ncccn3)CCO4)CC2)cc1	/	/	/	/	/	-3%
COc1cc2[nH]c(=O)n(Cc3ccc(C(=O)NCCCN4CCN(C)CC4)cc3)c(=O)c2cc1OC	0%	-14%	1%	-11%	25µM*	-4%
O=C(O)c1cnn(-c2nc(-c3cccc(F)c3)cs2)c1C(F)(F)F	-3%	4%	-6%	-4%	/	7%
C#Cc1cccc(C(=O)NCc2nc(-c3ccccc3NC(C)=O)oc2C)c1	/	/	/	/	/	-3%
CCOC(=O)CCc1c(C)nc2cc(-c3ccc(F)cc3)[nH]n2c1=O	2%	3%	4%	-2%	25µM*	-2%
Cc1cnc(-n2ncc(C(=O)NC(C)(C)CO)c2-c2cccs2)nc1-c1ccc(F)cc1	/	/	/	/	/	-1%
O=C(NCc1nnc2n1CCN(Cc1ccnc3ccccc13)CC2)c1cccc(F)c1	/	/	/	/	/	-1%
CCCCc1nc(N2CCOCC2)c(C#N)c2c1COC(C)(C)C2	23%	10%	15%	-15%	28µM*	-2%
COc1ccccc1C1/C(=C(/O)c2ccc(C)cc2)C(=O)C(=O)N1CC(C)O (stereo not drawn)	-14%	-1%	-1%	-15%	28µM*	-2%
CC(C)C[C@H](NC(=O)[C@H](CCc1ccccc1)NC(=O)CN1CCOCC1)C(=O)N[C@@H](Cc1ccccc1)C(=O)N[C@@H](CC(C)C)C(=O)[C@@]1(C)CO1	/	/	/	/	/	-4%
CC(C)CCNC(=O)c1cnc2sc(N3CCCCCC3)nn2c1=O	/	/	/	-20%	13µM*	-1%
CCCN1CCC(NC(=O)Nc2ccccc2C(=O)OC)CC1	-7%	/	5%	-17%	28µM*	-4%
CC(=O)Nc1ccc2oc(-c3cc(F)c(F)cc3Cl)nc2c1	0%	8%	4%	-5%	18µM*	-4%
CCC(=O)Nc1c(-c2ccc(C)cc2)c(=O)c2ccccc2n1C	12%	-17%	/	43%	/	-3%
O=c1c2[nH]c3ccccc3c2ncn1Cc1ccccn1	20%	-5%	1%	-9%	28µM*	-1%
CC(C)c1nc(N2CCCC2)c(C#N)c2c1CCCC2	-27%	14%	16%	5%	28µM*	-7%
O=C(N/N=C/c1cn(-c2ccccc2)nc1-c1cccs1)c1ccc(Cl)cc1	0%	20%	-11%	-1%	32µM*	6%
CCN(C(=O)COc1ccc2ccc(=O)oc2c1)C1CCCCC1	10%	/	/	/	25µM*	-2%
CCn1cc(C(=O)NCc2ccccc2)c(=O)c2cc(F)c(N3CCN(C(=O)c4ccco4)CC3)cc21	7%	?	-9%	-15%	14µM*	-8%
Cc1ccc(CNC(=O)c2cn(C3CCCCC3)c(=O)c3c2c2ccccc2n3C)o1	9%	16%	-7%	?	?	7%
O=S(=O)(Nc1cccc(-c2cn3cccnc3n2)c1)c1ccc(-c2ccccc2)cc1	-4%	?	-7%	-11%	28µM*	-4%
CCC(=O)Nc1nc(-c2ccc3c(c2)OCCO3)cs1	11%	-3%	6%	-9%	3%	-3%
CC(C)(C)c1ccc(/C=C/C(=O)N2CCOCC2)cc1	-1%	4%	-13%	-18%	22µM*	4%
COC(=O)c1c(OCCN2CCCCC2)cc(=O)n2c1CCN(Cc1cccc3nccnc13)CC2	/	/	/	/	/	-1%
